Laboratory results taken from PubChem BioAssay (EPA / NIEHS).
Records with an inconclusive call do not appear. Activity calls are given as the source filed them. How the source made its calls, unless noted: active means hit-call score of the fitted dose curve at least 0.9, where 1 is the maximum; inactive means score below 0.9.

How the values were obtained:
[1] = read-out: Interleukin-8 (IL8), CXCL8 (gene 3576); test: BSK_3C_IL8: BioMAP Diversity Plus: 3C Assay for Interleukin-8 (IL8) Biomarker Activity (AID 2283020); conditions: primary human endothelial cells (HUVEC); actives raise or lower the signal
Summary of the method: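 Using DMSO-treated wells as the baseline, bidirectional curve fitting was applied to ELISA-measured IL-8 from human umbilical vein endothelial cultures sampled 24 h after compound addition.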

[2] = read-out: Monokine induced gamma interferon (MIG), CXCL9 (gene 4283); test: BSK_3C_MIG: BioMAP Diversity Plus: 3C Assay for Monokine induced gamma interferon (MIG) Biomarker Activity (AID 2283021); conditions: primary human endothelial cells (HUVEC); actives raise or lower the signal
Summary of the method: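 ELISA-measured MIG in dosed HUVEC 3C cultures at 24 h, analysed by bidirectional fitting with DMSO defining baseline activity.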

[3] = target: human Vitamin D Receptor (VDR), VDR (gene 7421) (UniProt P11473); test: ATG_VDR_TRANS: Attagene TRANS-FACTORIAL HepG2 Assay for human Vitamin D Receptor (VDR) (AID 2283022; active means hit-call score of the fitted dose curve at least 0.9, where 1 is the maximum)
Summary of the method: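 HepG2 cells were transiently transfected with GAL4-UAS reporter units and a chimeric VDR-Gal4 construct, then dosed for 24 hours. Reporter mRNA was quantified by RT-PCR, fluorescent labeling, HpaI digestion and capillary electrophoresis; gain of signal analysed vs DMSO.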

[4] = BSK_3C_SRB: Viability Assessment in the BioMAP Diversity Plus: 3C Assay (AID 2283023); conditions: primary human endothelial cells (HUVEC);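 further: fitted both ways against DMSO so a hit may be signal rise or drop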
Summary of the method: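 Human umbilical vein endothelial cells in the 3C system, treated 24 h. Total protein measured by 0.1% sulforhodamine B staining after 10% TCA fixation, read at 560 nm; bidirectional fit versus DMSO.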

[5] = read-out: Matrix Metallopeptidase 1 (MMP1), MMP1 (gene 4312); test: BSK_BE3C_MMP1: BioMAP Diversity Plus: BE3C Assay for Matrix Metallopeptidase 1 (MMP1) Biomarker Activity (AID 2283024); conditions: primary human bronchial epithelial cells; actives raise or lower the signal
Summary of the method: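 In this multiplexed primary-cell system, human bronchial epithelium received chemicals for 24 h before an ELISA for MMP1. Values reflect bidirectional fits normalised to the DMSO baseline.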

[6] = read-out: Pselectin, SELP (gene 6403); test: BSK_4H_Pselectin: BioMAP Diversity Plus: 4H Assay for Pselectin Biomarker Activity (AID 2283026); conditions: primary human endothelial cells (HUVEC); actives raise or lower the signal
Summary of the method: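 Bidirectional fits against DMSO gave the endpoint. Cells: primary human umbilical vein endothelium, chemical-treated for 24 h before ELISA detection of P-selectin.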

[7] = BSK_4H_SRB: Viability Assessment in the BioMAP Diversity Plus: 4H Assay (AID 2283027); conditions: primary human endothelial cells (HUVEC);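 further: cells exposed to compound for 24 h before staining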
Summary of the method: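 Cytotoxicity read-out in primary human endothelial cells: after 24 h compound exposure, cells were TCA-fixed (10%), stained with 0.1% SRB and absorbance taken at 560 nm. Values fitted in both directions relative to DMSO.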

[8] = BSK_BE3C_SRB: Viability Assessment in the BioMAP Diversity Plus: BE3C Assay (AID 2283028); conditions: primary human bronchial epithelial cells
Summary of the method: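 Human bronchial epithelial primary cells in confluent culture, 24 h after chemical dosing; total protein by 0.1% SRB staining after 10% TCA fixation, read at 560 nm. Bidirectional fitting versus DMSO baseline.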

[9] = read-out: Thrombomodulin, THBD (gene 7056); test: BSK_3C_Thrombomodulin: BioMAP Diversity Plus: 3C Assay for Thrombomodulin Biomarker Activity (AID 2283029); conditions: primary human endothelial cells (HUVEC); actives raise or lower the signal
Summary of the method: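 In a multiplexed primary-cell system, human umbilical vein endothelium received chemical and was assayed 24 h later for thrombomodulin by ELISA. Parallel cultures were SRB-stained (0.1% SRB after 10% TCA fixation, read at 560 nm) to flag cytotoxicity.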

[10] = read-out: Urokinase-type plasminogen activator receptor (uPAR), PLAUR (gene 5329); test: BSK_4H_uPAR: BioMAP Diversity Plus: 4H Assay for Urokinase-type plasminogen activator receptor (uPAR) Biomarker Activity (AID 2283030); conditions: primary human endothelial cells (HUVEC); actives raise or lower the signal
Summary of the method: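 Human umbilical vein endothelial cells in the 4H system, 24 h after chemical dosing. Cell-surface uPAR measured by ELISA, fitted in both directions versus DMSO; cytotoxicity checked by SRB total protein in parallel cultures.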

[11] = read-out: Human Leukocyte Antigen - DR isotype (HLADR), HLA-DRA (gene 3122); test: BSK_BE3C_HLADR: BioMAP Diversity Plus: BE3C Assay for Human Leukocyte Antigen - DR isotype (HLADR) Biomarker Activity (AID 2283032); conditions: primary human bronchial epithelial cells; actives raise or lower the signal
Summary of the method: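 BioMAP BE3C format: human bronchial epithelium, 24 h compound treatment, ELISA detection of HLA-DR, with bidirectional analysis relative to DMSO.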

[12] = read-out: Vascular cell adhesion molecule 1 (VCAM1), VCAM1 (gene 7412); test: BSK_4H_VCAM1: BioMAP Diversity Plus: 4H Assay for Vascular cell adhesion molecule 1 (VCAM1) Biomarker Activity (AID 2283033); conditions: primary human endothelial cells (HUVEC); actives raise or lower the signal
Summary of the method: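 In this human endothelial (HUVEC) system, biomarker ELISA was run 24 h after compound addition, and total protein in parallel wells was assessed by SRB at 560 nm; DMSO served as negative control.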

[13] = read-out: Interferon-gamma inducible Protein 10 (IP10), CXCL10 (gene 3627); test: BSK_BE3C_IP10: BioMAP Diversity Plus: BE3C Assay for Interferon-gamma inducible Protein 10 (IP10) Biomarker Activity (AID 2283034); conditions: primary human bronchial epithelial cells; actives raise or lower the signal
Summary of the method: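 BE3C cells (human bronchial epithelial, primary); 24 h exposure; ELISA for IP-10; DMSO-referenced bidirectional fit.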

[14] = read-out: Monokine induced gamma interferon (MIG), CXCL9 (gene 4283); test: BSK_BE3C_MIG: BioMAP Diversity Plus: BE3C Assay for Monokine induced gamma interferon (MIG) Biomarker Activity (AID 2283035); conditions: primary human bronchial epithelial cells; actives raise or lower the signal;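 further: MIG protein measured by ELISA in BE3C cultures after 24 h of dosing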
Summary of the method: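 ELISA quantified MIG after 24 h exposure of primary bronchial epithelial cultures, analysed in both directions relative to DMSO. Cytotoxicity tracked in parallel cultures by sulforhodamine B staining.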

[15] = read-out: Plasminogen activator inhibitor-1 (PAI1), SERPINE1 (gene 5054); test: BSK_BE3C_PAI1: BioMAP Diversity Plus: BE3C Assay for Plasminogen activator inhibitor-1 (PAI1) Biomarker Activity (AID 2283037); conditions: primary human bronchial epithelial cells; actives raise or lower the signal
Summary of the method: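 In this multiplexed primary-cell system, bronchial epithelial cells receive test chemical and are sampled at 24 h. PAI-1 is read by ELISA, with DMSO serving as negative control for bidirectional fitting.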

[16] = read-out: urokinase plasminogen activator (uPA), PLAU (gene 5328); test: BSK_BE3C_uPA: BioMAP Diversity Plus: BE3C Assay for urokinase plasminogen activator (uPA) Biomarker Activity (AID 2283038); conditions: primary human bronchial epithelial cells; actives raise or lower the signal
Summary of the method: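 Primary human bronchial epithelial cells, uPA measured by ELISA 24 h after dosing. Bidirectional change relative to DMSO; cytotoxicity checked in parallel cultures by sulforhodamine B total-protein staining.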

[17] = BSK_3C_Vis: BioMAP Diversity Plus: 3C Assay for Morphology Visualization (AID 2283025); conditions: primary human endothelial cells (HUVEC);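 further: fitted both ways so gain or loss versus DMSO counts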;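 on AC50: light microscopy image of cell morphology used as background control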
Summary of the method: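 Light-microscopy morphology readout, 24 h exposure, human primary umbilical vein endothelium; analysed relative to DMSO with bidirectional fitting.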

[18] = read-out: Transforming growth factor beta 1 (TGFb1), TGFB1 (gene 7040); test: BSK_BE3C_TGFb1: BioMAP Diversity Plus: BE3C Assay for Transforming growth factor beta 1 (TGFb1) Biomarker Activity (AID 2283036); conditions: primary human bronchial epithelial cells; actives raise or lower the signal
Summary of the method: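 TGF-b1 measured via ELISA, 24 h after chemical dosing of human bronchial epithelial cells (BE3C). Overt cytotoxicity assessed in parallel by SRB (0.1%, TCA-fixed, 560 nm); analysis bidirectional relative to DMSO.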

Measured: AC50

human Vitamin D Receptor (VDR), VDR (gene 7421), sequence (P11473 whole entry, looked up, the tested form may be a part): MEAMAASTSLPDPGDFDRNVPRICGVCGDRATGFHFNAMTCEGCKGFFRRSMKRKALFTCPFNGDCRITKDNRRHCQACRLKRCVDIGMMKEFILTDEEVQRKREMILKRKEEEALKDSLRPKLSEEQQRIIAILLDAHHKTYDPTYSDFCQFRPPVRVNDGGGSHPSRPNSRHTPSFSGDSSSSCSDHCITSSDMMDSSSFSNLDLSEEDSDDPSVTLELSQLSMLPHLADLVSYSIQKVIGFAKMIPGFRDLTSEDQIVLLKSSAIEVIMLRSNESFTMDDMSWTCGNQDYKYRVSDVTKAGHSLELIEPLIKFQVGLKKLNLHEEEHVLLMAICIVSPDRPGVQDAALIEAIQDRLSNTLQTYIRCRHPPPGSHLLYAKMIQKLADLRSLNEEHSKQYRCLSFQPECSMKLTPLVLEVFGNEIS

CCCCN(CCO)CCO
not listed: [17] | [18]
inactive: all other assays above

CCCCCCCC1CCCC1=O (stereo not drawn)
inactive: [2] | [7] | [8] | [9] | [14]
active: [1] 25.2 µM | [4] 32.9 µM | [5] 32.8 µM | [17] 37.8 µM | [6] 32.8 µM | [10] 30.7 µM | [11] 30.7 µM | [12] 31.5 µM | [13] 33.5 µM | [18] 36.6 µM | [15] 36.6 µM | [16] 32.4 µM

COc1ccccc1NC(=O)CC(C)=O
not listed: [3]
inactive: all other assays above

CC(=O)OCC=C(C)CCC=C(C)CCC=C(C)C
active: [11] 3.97 µM | [13] 8.81 µM | [15] 0.016 µM
inactive: all other assays above

CC(=O)Nc1cc(S(=O)(=O)O)cc2cc(S(=O)(=O)O)c(N=Nc3ccccc3)c(O)c12
inactive: [3]

C=C(C)C(=O)OCCC(F)(F)C(F)(F)C(F)(F)C(F)(F)C(F)(F)C(F)(F)C(F)(F)C(F)(F)F
not listed: [3] | [17] | [18]
inactive: all other assays above

CC1=C(C=O)C(C)(C)CCC1
inactive: [3]

CC(=N[Si](C)(C)C)O[Si](C)(C)C
inactive: [3]

CC(=O)C1C(=O)C=C(C)OC1=O (stereo not drawn)
inactive: [3]

Cc1ccc(C(C)(C)O)cc1
inactive: [3]

C=C(F)C(=O)OC(C(F)(F)F)C(F)(F)F
not listed: [3] | [17] | [18]
inactive: all other assays above
